Measured values from the supplement of paper PMC10037445.
“And” between values parts separate entries of the source, which are not always exact repeats. Equal entries are not always repeated. Whole data set: some 2,900 compounds, median “NF-kB SEAP reporter activity, fold change vs agonist alone” near 0.99, cut for the highest 2% near 2.6. What follows is part of a selection rich in the highest values, with near analogues and random picks from the rest.

What was measured:
RAW-Dual [1] = assay: NF-kB SEAP reporter activity, fold change vs agonist alone; higher = enhanced NF-kB activity; conditions: library stock concentration (final ~1000-fold dilution): 10 mM
Outline: (§1)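 Library stock was pin-tooled at 50 nL into 384-well plates of RAW-Dual macrophages (50,000 cells/well, DMEM), followed 1 h later by a PRR agonist, and the cells were kept at 37 °C, 5% CO2. Supernatant collected after 20 hours was read for IRF by QuantiLuc luminescence and for NF-κB by QuantiBlue absorbance at 620 nm. Reporter activity is fold change over agonist-alone wells, and a well counted as cytotoxic when its IncuCyte confluency was below 70% of agonist controls in both mask sets.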

RAW-Dual [2] = assay: NF-kB SEAP reporter activity, fold change vs agonist alone; cytotoxicity flag (confluency mask): not cytotoxic; higher = enhanced NF-kB activity
Outline: as §1

RAW-Dual [3] = assay: NF-kB SEAP reporter activity, fold change vs agonist alone; cytotoxicity flag (confluency mask): cytotoxic (confluency <70% of control); higher = enhanced NF-kB activity
Outline: as §1

[4] = cytotoxicity flag (confluency mask): not cytotoxic, agonist: Imiquimod (TLR7) […]
[5] = cytotoxicity flag (confluency mask): not cytotoxic, agonist: MPLA (TLR4) […]
[6] = agonist: ODN 1826 (TLR9) 0.5 ug/mL
[7] = agonist: Pam2CSK4 (TLR2/6) 0.1 ug/mL
[8] = agonist: Pam3CSK4 (TLR2/1) 0.1 ug/mL
[9] = cytotoxicity flag (confluency mask): cytotoxic (confluency <70% of control), agonist: Imiquimod (TLR7) […]
[10] = cytotoxicity flag (confluency mask): cytotoxic (confluency <70% of control), agonist: MPLA (TLR4) […]

SMILES: COc1cc(OC)c(C=CS(=O)(=O)Cc2ccc(OC)c(NCC(=O)O)c2)c(OC)c1
- NF-kB SEAP reporter activity (RAW-Dual [1]; [4]): 2.64
- NF-kB SEAP reporter activity (RAW-Dual [1]; [5]): 2.27

SMILES: COc1ccc(CNC(=O)CCl)cc1OC (library stock concentration (final ~1000-fold dilution): 10 mM)
- NF-kB SEAP reporter activity (RAW-Dual [2]; agonist: LPS (TLR4) 0.1 ug/mL): 0.67
- NF-kB SEAP reporter activity (RAW-Dual [2]; [6]): 0.674
- NF-kB SEAP reporter activity (RAW-Dual [2]; [7]): 0.728
- NF-kB SEAP reporter activity (RAW-Dual [2]; [8]): 0.679

SMILES: CC(=O)C1CCC2C3CCC4=CC(=O)CCC4(C)C3CCC12C (stereo unspecified)
- NF-kB SEAP reporter activity (RAW-Dual [1]; [4]): 0.441
- NF-kB SEAP reporter activity (RAW-Dual [1]; [5]): 1.06

SMILES: CC(=O)C1CCC2C3CCC4=CC(=O)CCC4(C)C3CCC12C (stereo unspecified) (library stock concentration (final ~1000-fold dilution): 10 mM)
- NF-kB SEAP reporter activity (RAW-Dual [2]; agonist: LPS (TLR4) 0.1 ug/mL): 0.981
- NF-kB SEAP reporter activity (RAW-Dual [2]; [6]): 1.06
- NF-kB SEAP reporter activity (RAW-Dual [2]; [7]): 1.38
- NF-kB SEAP reporter activity (RAW-Dual [2]; [8]): 1.51

SMILES: O=C(N/N=C/c1ccc([N+](=O)[O-])o1)c1ccc(O)cc1 (library stock concentration (final ~1000-fold dilution): 10 mM)
- NF-kB SEAP reporter activity (RAW-Dual [3]; agonist: LPS (TLR4) 0.1 ug/mL): 3.8
- NF-kB SEAP reporter activity (RAW-Dual [3]; [6]): 1.64
- NF-kB SEAP reporter activity (RAW-Dual [3]; [7]): 1.38
- NF-kB SEAP reporter activity (RAW-Dual [3]; [8]): 1.55

SMILES: O=C1CN(/N=C/c2ccc([N+](=O)[O-])o2)C(=O)N1 (library stock concentration (final ~1000-fold dilution): 10 mM)
- NF-kB SEAP reporter activity (RAW-Dual [2]; agonist: LPS (TLR4) 0.1 ug/mL): 1.09
- NF-kB SEAP reporter activity (RAW-Dual [2]; [6]): 0.855
- NF-kB SEAP reporter activity (RAW-Dual [2]; [7]): 1.1
- NF-kB SEAP reporter activity (RAW-Dual [2]; [8]): 1.11

SMILES: Cc1ccc(/C=N/NC(=O)c2ccccc2Oc2ccccc2)o1 (library stock concentration (final ~1000-fold dilution): 10 mM)
- NF-kB SEAP reporter activity (RAW-Dual [2]; agonist: LPS (TLR4) 0.1 ug/mL): 1.08
- NF-kB SEAP reporter activity (RAW-Dual [2]; [6]): 0.922
- NF-kB SEAP reporter activity (RAW-Dual [2]; [7]): 0.955
- NF-kB SEAP reporter activity (RAW-Dual [2]; [8]): 1.31

SMILES: O=C1CN(/N=C/c2ccc([N+](=O)[O-])o2)C(=O)N1
- NF-kB SEAP reporter activity (RAW-Dual [1]; [4]): 0.924
- NF-kB SEAP reporter activity (RAW-Dual [1]; [5]): 0.948

SMILES: Cc1ccc(/C=N/NC(=O)c2ccccc2Oc2ccccc2)o1
- NF-kB SEAP reporter activity (RAW-Dual [1]; [4]): 0.972
- NF-kB SEAP reporter activity (RAW-Dual [1]; [5]): 1.09

SMILES: O=C(N/N=C/c1ccc([N+](=O)[O-])o1)c1ccc(O)cc1
- NF-kB SEAP reporter activity (RAW-Dual [1]; [9]): 2.58
- NF-kB SEAP reporter activity (RAW-Dual [1]; [10]): 2.03

SMILES: COC1/C=C\C=C(/C)C(=O)NC2=CC(=O)C(NCCN(C)C)=C(CC(C)CC(OC)C(O)C(C)/C=C(\C)C1OC(N)=O)C2=O.Cl (stereo unspecified)
- NF-kB SEAP reporter activity (RAW-Dual [1]; [4]): 0.497
- NF-kB SEAP reporter activity (RAW-Dual [1]; [5]): 0.345

SMILES: COC1/C=C\C=C(/C)C(=O)NC2=CC(=O)C(NCCN(C)C)=C(CC(C)CC(OC)C(O)C(C)/C=C(\C)C1OC(N)=O)C2=O.Cl (stereo unspecified) (library stock concentration (final ~1000-fold dilution): 10 mM)
- NF-kB SEAP reporter activity (RAW-Dual [2]; agonist: LPS (TLR4) 0.1 ug/mL): 0.267
- NF-kB SEAP reporter activity (RAW-Dual [2]; [6]): 0.313
- NF-kB SEAP reporter activity (RAW-Dual [2]; [7]): 0.154
- NF-kB SEAP reporter activity (RAW-Dual [2]; [8]): 0.199

SMILES: CC(C)NCC(C(=O)N1CCN(c2ncnc3c2C(C)CC3O)CC1)c1ccc(Cl)cc1 (stereo unspecified) (library stock concentration (final ~1000-fold dilution): 10 mM)
- NF-kB SEAP reporter activity (RAW-Dual [2]; agonist: LPS (TLR4) 0.1 ug/mL): 0.942
- NF-kB SEAP reporter activity (RAW-Dual [2]; [6]): 0.996
- NF-kB SEAP reporter activity (RAW-Dual [2]; [7]): 1.15
- NF-kB SEAP reporter activity (RAW-Dual [2]; [8]): 1.11

SMILES: CC(C)NCC(C(=O)N1CCN(c2ncnc3c2C(C)CC3O)CC1)c1ccc(Cl)cc1 (stereo unspecified)
- NF-kB SEAP reporter activity (RAW-Dual [1]; [4]): 1.27
- NF-kB SEAP reporter activity (RAW-Dual [1]; [5]): 1.13

SMILES: C=CC(=O)N1CCCC(n2nc(-c3ccc(Oc4ccccc4)cc3)c(C(N)=O)c2N)C1 (stereo unspecified)
- NF-kB SEAP reporter activity (RAW-Dual [1]; [4]): 0.67
- NF-kB SEAP reporter activity (RAW-Dual [1]; [5]): 0.637

SMILES: C=CC(=O)N1CCCC(n2nc(-c3ccc(Oc4ccccc4)cc3)c(C(N)=O)c2N)C1 (stereo unspecified) (library stock concentration (final ~1000-fold dilution): 10 mM)
- NF-kB SEAP reporter activity (RAW-Dual [2]; agonist: LPS (TLR4) 0.1 ug/mL): 0.404
- NF-kB SEAP reporter activity (RAW-Dual [2]; [6]): 0.546
- NF-kB SEAP reporter activity (RAW-Dual [2]; [7]): 0.224
- NF-kB SEAP reporter activity (RAW-Dual [2]; [8]): 0.272

SMILES: Cl.NC(=O)c1cnc(NC2CCCCC2N)nc1Nc1cccc(-n2nccn2)c1 (stereo unspecified) (library stock concentration (final ~1000-fold dilution): 10 mM)
- NF-kB SEAP reporter activity (RAW-Dual [3]; agonist: LPS (TLR4) 0.1 ug/mL): 0.377
- NF-kB SEAP reporter activity (RAW-Dual [3]; [6]): 0.204
- NF-kB SEAP reporter activity (RAW-Dual [3]; [7]): 0.315
- NF-kB SEAP reporter activity (RAW-Dual [3]; [8]): 0.248

SMILES: Cl.NC(=O)c1cnc(NC2CCCCC2N)nc1Nc1cccc(-n2nccn2)c1 (stereo unspecified)
- NF-kB SEAP reporter activity (RAW-Dual [1]; [9]): 0.258
- NF-kB SEAP reporter activity (RAW-Dual [1]; [10]): 0.336

SMILES: O=C(/C=C/c1ccc(CN(CCO)CCc2c[nH]c3ccccc23)cc1)NO (library stock concentration (final ~1000-fold dilution): 10 mM)
- NF-kB SEAP reporter activity (RAW-Dual [3]; agonist: LPS (TLR4) 0.1 ug/mL): 5.57
- NF-kB SEAP reporter activity (RAW-Dual [3]; [6]): 1.51
- NF-kB SEAP reporter activity (RAW-Dual [3]; [7]): 1.46
- NF-kB SEAP reporter activity (RAW-Dual [3]; [8]): 1.68

SMILES: OCc1c[nH]c2ccccc12 (library stock concentration (final ~1000-fold dilution): 10 mM)
- NF-kB SEAP reporter activity (RAW-Dual [2]; agonist: LPS (TLR4) 0.1 ug/mL): 1.1 and 1.21
- NF-kB SEAP reporter activity (RAW-Dual [2]; [6]): 0.998 and 1.05
- NF-kB SEAP reporter activity (RAW-Dual [2]; [7]): 1.03 and 1
- NF-kB SEAP reporter activity (RAW-Dual [2]; [8]): 1.29 and 1.17

SMILES: O=C(O)CCc1c[nH]c2ccccc12
- NF-kB SEAP reporter activity (RAW-Dual [1]; [4]): 0.934
- NF-kB SEAP reporter activity (RAW-Dual [1]; [5]): 0.964

SMILES: O=C(/C=C/c1ccc(CN(CCO)CCc2c[nH]c3ccccc23)cc1)NO
- NF-kB SEAP reporter activity (RAW-Dual [1]; [9]): 2.64
- NF-kB SEAP reporter activity (RAW-Dual [1]; [10]): 2.71

SMILES: O=C(O)CCc1c[nH]c2ccccc12 (library stock concentration (final ~1000-fold dilution): 10 mM)
- NF-kB SEAP reporter activity (RAW-Dual [2]; agonist: LPS (TLR4) 0.1 ug/mL): 1.08
- NF-kB SEAP reporter activity (RAW-Dual [2]; [6]): 1.06
- NF-kB SEAP reporter activity (RAW-Dual [2]; [7]): 1.03
- NF-kB SEAP reporter activity (RAW-Dual [2]; [8]): 0.898

SMILES: OCc1c[nH]c2ccccc12
- NF-kB SEAP reporter activity (RAW-Dual [1]; [5]): 1.03
